Screens deposited in PubChem BioAssay by National Center for Advancing Translational Sciences (NCATS).
TDP1 cell CPT: DT40-hTDP1 cell growth loss with CPT | chicken DT40 Tdp1-/-;hTDP1 cells + 20 nM CPT, ATP luminescence, 48 h | hit rate 12% among 420,000 | AID 686979 | Potency, µM (doses to about 46.2 µM), for inactives: top-dose activity change, negative = growth inhibition, most hits filed as inhibitors; note: nearly all actives have a fitted effect of over 55% in size
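Chicken DT40 Tdp1-/- cells complemented with human TDP1, 400 cells/well, exposed to compounds plus 20 nM camptothecin for at least 48 h at 37 C; viability read as ATP content by CellTiter-Glo luminescence.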
KB-3-1 tox: kills parental KB-3-1 adenocarcinoma cells | KB-3-1 viability, CellTiter-Glo ATP luminescence, 72 h | Potency, µM (doses to about 46.1 µM), hits mostly cytotoxic | hit rate 1.4% among 400,000 | AID 1347075; note: nearly all actives have a fitted effect of over 60% in size
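Screening of KB-3-1 cells (DMEM, 10% FBS, phenol-red free) ran from lowest to highest compound concentration; after 72 h at 37 °C viability was read luminescently and curves fitted.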
KB-V1 cytotox: KB-V1 MDR subline cytotoxicity | Potency, µM (series often up to 46.1 µM), most hits filed as cytotoxic | hit rate 3.4% among 400,000 | KB-V1 MDR cells viability, CellTiter-Glo, 72 h | AID 1347076; note: nearly all actives have a fitted effect of over 60% in size
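KB-V1, DMEM (no phenol red) + 10% FBS; cpd pin-transferred, titration series; 72 h, 37 degrees C; CellTiter-Glo, luminescence. Data normalized, curve-fit.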
TDP1 cell noCPT: qHTS for Inhibitors of human tyrosyl-DNA phosphodiesterase 1 (TDP1): qHTS in cells in absence of CPT | DT40 Tdp1-/- hTDP1 cells, no CPT, ATP luminescence, 48 h | Potency, µM (doses to about 46.2 µM), for the others: top-dose activity change, negative = growth inhibition, usual class: inhibitors | hit rate 15% among 420,000 | AID 686978, 2013; note: nearly all actives have a fitted effect of over 55% in size
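A cellular qHTS used chicken DT40 cells lacking endogenous Tdp1 but carrying stably transfected human TDP1. Compounds were applied without camptothecin, and cell growth kinetics were judged by ATP-dependent luminescence after ≥48 hr.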
HT1080 IDH1KD tx: HT-1080 IDH1 knockdown cell toxicity (counter line) | hit rate 2% among 360,000 | Potency, µM (titrated, usually from 46.1 µM), for the others: at the top dose activity, negative = toxicity, actives largely listed as cytotoxic | HT-1080 IDH1 knockdown viability, ATP luminescence, 48 h;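 note: 0% = DMSO wells and -100% = cell-free medium wells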
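In this qHTS, HT-1080 cells depleted of IDH1 are exposed for 48 h at 37 °C to compound titrations. Toxicity is scored from CellTiter-Glo luminescence, with DMSO as full viability and medium alone as none.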
HT1080-NT tox: kills 2HG-producing HT-1080-NT fibrosarcoma cells | Potency, µM (doses to about 46.1 µM), for the others: top-dose activity, negative = less viability, actives largely listed as cytotoxic | hit rate 1.6% among 360,000 | HT-1080-NT fibrosarcoma viability, CellTiter-Glo ATP luminescence, 48 h;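 note: NT is the 2HG producing partner of a matched IDH1 knockdown line; 0% = DMSO-treated cells and -100% = media-only wells without cells; nearly all actives have a fitted effect of over 55% in size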
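750 cells/well, RPMI + 5% FBS; 2 h settle, compound pin-transfer, 48 h at 37 degrees C. CellTiter-Glo 10 min RT, luminescence. Normalized to DMSO and media-only wells.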
Active calls of the source: *; i = inactive; ? = inconclusive; / = no result shown; [ ] = dose if it differs, or a comment. A selection: hits, their analogues and other compounds. The true share with any hit is near 19%. Calls come from the whole dose curve; as a rule, active = well fitted curve in the direction sought with a large enough effect; inconclusive = small, poorly fitted or top-dose-only effect, or another doubt; inactive = no such curve, though single readings can be large; an effect the other way counts as inactive or inconclusive. Unless noted, % is set by controls: 0 for no effect and ±100 for the full control effect; potency is the fitted concentration of half-maximal effect.

SMILES	TDP1 cell CPT	KB-3-1 tox	KB-V1 cytotox	TDP1 cell noCPT	HT1080 IDH1KD tx	HT1080-NT tox
Cc1ccc(C2c3[nH]c4ccccc4c3C[C@H]3C(=O)N(c4ccccc4C(=O)NCCN4CCOCC4)C(=O)N23)cc1 (some centres not stated)	-91.2%	i	i	-90.8%	-6.4%	-8.7%
CC(=O)Nc1ccc(S(=O)(=O)Nc2nc3ccccc3nc2N2CCc3ccccc3C2)cc1	10.8%	i	9.2µM*	10.0%	1.4%	2.6%
Cc1ccc(NC(=O)c2ccc(CNS(=O)(=O)c3ccc4c(c3)C(C)(C)C(=O)N4C)cc2)cc1C	14.6µM*	/	/	11.6µM*	/	/
O=C(c1cnccn1)N1CCC[C@@]2(CCN(Cc3nccs3)C2)C1	7.6%	/	/	-4.0%	/	/
Cc1[nH]c2ccccc2c1C(=O)Cn1c(=O)oc2ccccc21	-24.0%	i	16.4µM*	-22.6%	?	-2.7%
COc1cccc(/C=N/NC(=O)c2ccc(-c3ccccc3)cc2)c1O	5.17µM*	5.8µM*	?	4.61µM*	?	?
COc1ccc(C(=O)COC(=O)CNC(=O)c2ccc(OC)cc2)cc1	3.8%	i	i	-3.3%	-0.2%	-0.9%
COc1cccc(N2CCN(C(=O)c3c(C)nn(-c4ccccc4)c3C)CC2)c1	-27.9%	i	i	-23.6%	-0.5%	3.8%
CC(C)(C)c1ccc(OCC(=O)Nc2ccc(-c3nc4cccnc4o3)cc2)cc1	?	i	i	9.2µM*	-2.1%	-4.4%
CCOc1ccc(NC(=O)CN(C)C(=O)c2ccc(COc3ccccc3)o2)cc1OCC	-9.3%	i	i	-16.1%	-4.8%	14.7%
CC1=C(C(=O)Nc2cccnc2)C(c2ccc(Cl)cc2)n2nc(-c3ccccc3)nc2N1 (configuration not stated)	16.4µM*	i	i	?	/	/
CN1CCN(C(=O)C[C@@H]2C=C[C@H](NS(=O)(=O)c3cccc(F)c3)[C@@H](CO)O2)CC1	-14.4%	i	i	13.0%	20.4%	16.3%
Cc1cc(Cl)ccc1C(=O)C1CCCN(C(=O)c2cnn(C(C)C)c2)C1 (configuration not stated)	?	i	i	?	-6.5%	-1.7%
Cc1ccc(S(=O)(=O)Nc2ccc(S(=O)(=O)NC(C)(C)C)cc2)cc1	-4.0%	?	18.4µM*	-8.4%	3.4%	-6.3%
CN(C)c1cccc(-c2cc(N3CCC(C(N)=O)CC3)ncn2)c1	/	?	i	/	/	/
O=C(CNC(=O)C1CCCCC1)OCC(=O)c1ccc(C2CCCCC2)cc1	?	i	i	?	/	/
CC(C)Cc1ccc(CN2CCCC(NC(=O)c3cccc(-n4cnnc4)c3)C2)cc1 (configuration not stated)	20.6µM*	i	?	23.1µM*	?	?
O=C(/C=C/c1cccc2ccccc12)c1ccncc1	20.6µM*	2.91µM*	2.59µM*	14.6µM*	?	?
Cc1ccc(NC(=S)NCc2ccccc2)cc1S(=O)(=O)N1CCCCC1	?	?	13µM*	?	-7.6%	-10.0%
O=C1CSc2ccc(S(=O)(=O)N3CCN(c4ccccc4F)CC3)cc2N1	?	i	i	?	?	?
Cc1cccc2nc(-c3ccco3)c(Nc3ccccc3)n12	?	?	?	?	5.1%	10.2%
O=C(Cc1ccccc1F)OCN1C(=O)c2ccccc2C1=O	-23.2%	i	i	13.0%	8.4%	2.8%
CSc1ccc(S(=O)(=O)N2c3ccccc3CC2C)cc1 (configuration not stated)	?	?	?	20.6µM*	?	-25.7%
COC(=O)c1cc(Br)ccc1NC(=O)CSCc1c(C)noc1C	?	i	i	?	0.0%	-0.8%
N#CC1C(=O)NC(=O)CC12CCCCC2 (configuration not stated)	24.2%	i	i	3.5%	2.7%	-0.1%
SMILES	TDP1 cell CPT	KB-3-1 tox	KB-V1 cytotox	TDP1 cell noCPT	HT1080 IDH1KD tx	HT1080-NT tox
CC(C)(C)c1ccccc1NC(=S)NCc1ccccc1	?	i	i	18.4µM*	9.1%	6.3%
COc1cccc(-c2nnc(SCC(=O)N3CCCc4ccccc43)o2)c1	-4.6%	i	i	-14.1%	-2.9%	-9.5%
O=C(CSc1ccc(-c2ccncc2)nn1)c1ccc(Cl)cc1	-23.1%	i	?	-19.2%	17.7%	16.4%
CC1(C)Cc2c(cnn2-c2ccc(F)cc2)C(NC(=O)CCc2ccncc2)C1 (configuration not stated)	1.4%	i	i	-0.3%	6.8%	-4.1%
COc1cc(-c2coc3c(C(=O)NCc4cccc(Cl)c4)cccc23)ccc1O	?	i	?	18.4µM*	23.1µM*	?
Cc1cccc(C(=O)NNC(=O)c2c(-c3ccccc3Cl)noc2C)c1O	?	?	?	29.1µM*	-8.2%	-15.5%
CC(=O)N1CCCc2cc(S(=O)(=O)N(CC(C)C)CC(C)C)ccc21	25.9µM*	i	i	?	-29.2%	-23.2%
CC(C)(C)c1ccc(C(=O)Nc2cccc(-n3cnnn3)c2)cc1	?	i	i	2.59µM*	0.0%	13.5%
Cc1occc(=O)c1OC(=O)Nc1ccc(Cl)c(Cl)c1	2.91µM*	?	?	4.61µM*	?	23.1µM*
Cc1cccc(-n2cnc3cc(C(=O)NCC4CCCO4)ccc32)c1 (configuration not stated)	9.2µM*	18.4µM*	?	7.31µM*	?	?
COc1ccccc1N1CCN(c2cc(=O)n(-c3ccccc3Cl)c(=O)[nH]2)CC1	-21.4%	?	?	-15.8%	-25.4%	3.7%
CCCc1ccc(OCc2ccc(C(=O)N3CCCC3)o2)cc1	?	i	i	20.6µM*	-28.5%	?
O=C(Nc1nnc(Cc2ccccc2)s1)C1CCN(C(=O)c2cccs2)CC1	?	i	i	?	/	/
